Hits are enriched below; roughly 2.9% of the tested compounds scored in any of these assays.
POLI inh: inhibitors of human DNA polymerase iota. Q9UNA4. 390,000 tested, 1% active. Potency, µM (series often up to 115 µM), for inactives: top-dose activity, negative = inhibition, most hits filed as inhibitors. AID 588590. Pol iota fluorescent replication assay, 10 min; also: potency is read from the fitted curve at half-maximal effect
Target sequence (Q9UNA4 whole entry, looked up): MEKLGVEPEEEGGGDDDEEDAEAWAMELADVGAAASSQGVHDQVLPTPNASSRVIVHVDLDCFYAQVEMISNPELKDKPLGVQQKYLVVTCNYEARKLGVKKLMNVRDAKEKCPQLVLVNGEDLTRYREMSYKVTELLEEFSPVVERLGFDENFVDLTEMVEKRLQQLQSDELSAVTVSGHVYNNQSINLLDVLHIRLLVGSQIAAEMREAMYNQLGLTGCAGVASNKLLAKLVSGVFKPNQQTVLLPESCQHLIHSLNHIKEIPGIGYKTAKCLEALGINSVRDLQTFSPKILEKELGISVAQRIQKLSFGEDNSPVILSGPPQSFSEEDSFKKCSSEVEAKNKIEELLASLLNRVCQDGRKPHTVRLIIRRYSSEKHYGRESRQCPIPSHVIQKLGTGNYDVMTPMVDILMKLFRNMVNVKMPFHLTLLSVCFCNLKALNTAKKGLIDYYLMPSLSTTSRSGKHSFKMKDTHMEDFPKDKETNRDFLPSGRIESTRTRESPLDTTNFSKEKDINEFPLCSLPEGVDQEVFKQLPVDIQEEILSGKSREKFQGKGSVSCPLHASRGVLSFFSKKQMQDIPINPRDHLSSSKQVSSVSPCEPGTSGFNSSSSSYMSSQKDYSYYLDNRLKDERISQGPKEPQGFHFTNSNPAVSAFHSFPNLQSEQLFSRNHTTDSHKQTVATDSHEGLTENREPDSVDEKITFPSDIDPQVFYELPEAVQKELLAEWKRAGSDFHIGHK
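Fluorescent replication assay read twice, at 0 min and 10 min after adding 50 nM (final) substrate. Enzyme (10 nM) and compounds were first incubated 15 min at room temperature; enzyme-free buffer wells were negative controls.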
PI5P4K alpha inh: blocks human PI5P4K alpha kinase activity. P48426. PI5P4Kalpha enzyme, ADP-Glo luminescence, 60 min; stronger effect = lower value. max response, %. 330,000 tested, 1.2% active; active = max response of -50% or lower; inconclusive = between -30% and -50%; inactive = -30% or higher; also: value at the top dose of about 77 µM; % is scaled to controls: 0 for no effect and ±100 for the full control effect
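ADP-Glo luminescence end-point after a 60 min room-temperature kinase reaction. PI5P4Kalpha and substrate in HEPES pH 7.4 buffer with EGTA, 0.1% CHAPS and 5% DMSO; ATP at 5 microM final.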
POLB inh: inhibitors of human DNA polymerase beta. Pol beta primer extension/strand displacement, fluorescence kinetic. Potency, µM (titrated, usually from 114 µM), inactives show at the highest dose activity change, negative = inhibition, hits mostly inhibitors. 340,000 tested, 1.3% active. AID 485314; also: potency is read from the fitted curve at half-maximal effect; % is scaled to controls: 0 for no effect and ±100 for the full control effect
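Values derive from four-parameter Hill fits of normalized kinetic data: reads at 0 and 10 min following addition of 50 nM substrate to 10 nM Pol beta preincubated 15 min with compound.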
12-LOX inh: ALOX12 (human) lipoxygenase inhibition | P18054 | purified 12hLO, xylenol orange hydroperoxide absorbance | Potency, µM (titrated, usually from 108 µM), inactives show top-dose activity change, negative = inhibition, actives largely listed as inhibitors | 580,000 tested, 1.1% active | AID 1671190; also: potency is read from the fitted curve at half-maximal effect; % is scaled to controls: 0 for no effect and ±100 for the full control effect
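Hydroperoxide product was detected by ferrous iron/xylenol orange as the 573 to 405 nm absorbance ratio. Arachidonic acid at 40 uM (final) was turned over for 30 min at room temperature by 150 nM human 12hLO, pH 7.0 Hepes buffer, after 15 min compound preincubation.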
Pol kappa inh: blocks human DNA polymerase kappa activity | Q9UBT6 | Potency, µM (titrated, usually from 107 µM), inactives show at the highest dose activity, negative = inhibition, usual class: inhibitors | 400,000 tested, 0.53% active | purified Pol kappa, fluorescent DNA synthesis assay, 10 min; also: potency is read from the fitted curve at half-maximal effect; % is scaled to controls: 0 for no effect and ±100 for the full control effect
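First, compounds were pin-transferred onto 10 nM Pol kappa. After 15 min at room temperature, substrate was added to 50 nM final. Fluorescence was then measured kinetically at 0 and 10 min.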
POLH inh: blocks human DNA polymerase eta activity; AID 588591; 390,000 tested, 1.2% active; Potency, µM (series often up to 114 µM), inactives show at the highest dose activity change, negative = inhibition, most hits filed as inhibitors; Q9Y253; recombinant Pol eta, fluorescent DNA replication assay; also: potency is read from the fitted curve at half-maximal effect; % is scaled to controls: 0 for no effect and ±100 for the full control effect
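Fluorescent replication assay: 50 nM final substrate added after a 15 min room-temperature compound preincubation with 10 nM enzyme. Signal taken at 0 min and again at 10 min.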
The depositor's hits bear a star; u = inconclusive; x = no result shown; ! = not active in a repeat; [ ] = remark or other dose. Unless noted, calls follow the shape of the dose curve; as a rule, active = well fitted inhibition curve with a large enough effect; inconclusive = small, poorly fitted or top-dose-only effect, or another doubt; inactive = no such curve, though single readings can be large or run the other way.

SMILES	POLI inh	PI5P4K alpha inh	POLB inh	12-LOX inh	Pol kappa inh	POLH inh
N#CCc1ccc(NC(=O)CNc2ccccc2Br)cc1	x	x	x	-61%	x	x
COc1cccc2cc(S(=O)(=O)N3CCCCCC3)c(=O)oc12	x	x	x	0%	x	x
CCOC(=O)COc1ccc2cc(-c3ccc(Cl)cc3)c(=O)oc2c1	x	x	x	12%	x	x
CC(C)N1CCN(S(=O)(=O)c2ccc3ccccc3c2)CC1	21%	-5	19%	0.79µM*	7%	-14%
O=C(NCCc1ccc(Cl)cc1)c1ccc2c(=O)[nH]c3c(C(=O)NCC4CCCO4)sc(=S)n3c2c1 (centres undefined)	x	x	x	50µM*	x	x
Cc1ccccc1CN1CCNC(=O)C1CC(=O)NC1CCCCCCC1 (centres undefined)	-16%	-1	19%	-22%	3%	-16%
CCOc1cc(N2CCOCC2)c(OCC)cc1NC(=O)c1cc(S(=O)(=O)N2CCOCC2)ccc1Cl	15%	6	x	-10%	-4%	-11%
Cc1c(Br)c(O)c(Br)c(O)c1/C=N/n1c(-c2ccccc2)n[nH]c1=S	7.9µM*	-83*	50µM*	x	35µM*	3.2µM*
Cc1ccc(OCCCCc2c(C)n[nH]c2C)c(C(C)(C)C)c1	x	x	x	35µM*	x	x
CCOc1ccccc1Oc1coc2cc(OCC(=O)O)ccc2c1=O	3%	-16	10µM*	7%	-41%	28µM*
CSc1ccc(/C=N/NC(=O)c2ccc(C)c(C)c2)cc1	u	-7	25µM*	-5%	-24%	u
COc1nccnc1NS(=O)(=O)c1ccc(NC(=S)NC(=O)/C=C/c2ccc(F)cc2)cc1	u	0	29%	13µM*	-2%	u
COC(=O)CNc1nc(-c2ccccc2)c2cc(C)ccc2n1	x	x	x	24%	x	x
Cc1oc2cc(OCC(=O)O)ccc2c(=O)c1-c1ccc(Cl)cc1	x	x	x	-24%	x	x
COc1ccc(NC(=O)c2ccccc2NS(=O)(=O)c2ccc(C)cc2)c([N+](=O)[O-])c1	-16%	-2	24%	-1%	-20%	-18%
Cc1cccc2sc(N(CCCN(C)C)C(=O)c3ccc4ncsc4c3)nc12	9%	10	13%	u	7%	-22%
CC(C)=C1C(=O)NN(c2ccc(C)c(Cl)c2)C1=O	79µM*	u	u	50µM*	u	-7%
COc1cc(-c2cc(=O)c3c(C)cc(O)cc3o2)cc(OC)c1OC	15%	-10	x	-39%	-6%	u
CC(=O)NC(C)c1cc(Cl)c2cccnc2c1O (centres undefined)	-1%	x	x	-15%	-11%	-9%
COc1ccc(N2CC(C(=O)Nc3ccc(S(=O)(=O)Nc4nccs4)cc3)CC2=O)c(OC)c1 (centres undefined)	u	-16	x	220%	u	50µM*
COc1ccc(-n2c(=O)c3c4c(sc3n(Cc3cc(=O)n5c(C)cccc5n3)c2=O)CCC4)c(OC)c1	79µM*	x	-20%	8%	-11%	u
O=C(NN=C1c2ccccc2-c2ccccc21)c1ccccc1	4%	3	u	u	-11%	3%
CC1=C(C(=O)OCc2ccccc2)C(c2ccc3ccccc3c2)NC(=O)N1CCCCCC(=O)O (centres undefined)	10%	u	-1%	u	-20%	-12%
CC(C)[C@H](NC(=O)C12CC3CC(CC(C3)C1)C2)C(=O)O	x	x	x	56µM*	x	x
Cc1ccc(Cc2c(C)nc3nc(SCC(=O)NCc4ccco4)nn3c2C)cc1	u	-17	22µM*	-10%	-26%	u
SMILES	POLI inh	PI5P4K alpha inh	POLB inh	12-LOX inh	Pol kappa inh	POLH inh
CCCOc1cc(/C=C(/C#N)c2nc3ccccc3[nH]2)ccc1OC	x	x	x	45%	x	x
CC(C)c1nnc(NC(=O)Cn2ccc3ccc(F)cc32)s1	x	x	x	0%	x	x
COc1cccc(-c2cc(=O)n(-c3ccccc3OC)[nH]2)c1	x	x	x	-27%	x	x
Cc1cccc(NC(=S)NC(=O)C(c2ccccc2)c2ccccc2)n1	16%	3	x	12%	-2%	-29%
CC1=C(C(=O)O)N2C(=O)C(NC(=O)c3ccc(F)cc3)C2SC1 (centres undefined)	-20%	-22	x	u	-1%	-3%
Cc1ccc2nc(Cl)c(C3CC(c4ccco4)=NN3S(C)(=O)=O)cc2c1 (centres undefined)	25%	-4	-17%	13µM*!	0%	-22%
Cc1c(NC(=S)NC(=O)c2ccc(COc3ccccc3)cc2)cccc1C(=O)O	15%	-18	1%	u	5%	-9%
O=C(Nc1cccc(C(F)(F)F)c1)c1cc(N2CCCCS2(=O)=O)ccc1Cl	x	x	x	0%	x	x
S=C(Nc1ccccn1)Nc1ccccc1Cl	26%	6	16%	35µM*	-14%	-2%
CC(C)CC1C(C#N)=C(N)Oc2n[nH]c(-c3ccccc3)c21 (centres undefined)	45%	-57*	-19%	0%	-2%	-28%
NCc1ccc(COc2ccccc2)cc1	x	x	x	10%	x	x
COc1ccccc1CNC(=O)COC(=O)c1ccc([N+](=O)[O-])o1	u	7	x	-22%	-28%	u
CC(C)(C)c1ccc(-c2cc(C[C@H]3CNCC[C@H]3CC(=O)N3CCC(n4c(=O)[nH]c5ccccc54)CC3)no2)cc1	x	x	x	32µM*	x	x
CN(C)c1nc2c(c(=O)[nH]1)CCN(Cc1ccc(C(F)(F)F)cc1)CC2	x	x	x	26%	x	x
CN(Cc1ccco1)c1cc(-c2ccoc2)ncn1	x	x	x	u	25µM*	x
FC(F)(F)c1nnc2ccc(NCn3nnc4ccccc43)nn12	0%	-10	-15%	-12%	4%	89µM*
O=C1ON=C(c2ccccc2)/C1=C/c1ccccc1	-8%	-28	8%	6.3µM*	12%	0%
COc1ccc(N2Cc3cccc(C(=O)Nc4ccc(F)cc4)c3C2=O)cc1	u	x	6.3µM*	3%	u	u
O=C1c2cccc([N+](=O)[O-])c2C(=O)N1CCO	35%	5	-1%	-5%	15%	14%

Source: PubChem BioAssay (National Center for Advancing Translational Sciences (NCATS))
